The record followed here is the antibiotic and cytotoxicity screens of Wong et al. (2023).

The structures appear in SMILES notation. In all, about 39,000 compounds went through this assay and about 3,300 (8.5%) were called active. For the sample, actives were picked, then their nearest neighbours and some compounds at random.

This assay deals with HepG2. Description: cytotoxicity call (relative viability < 0.9). The settings on record: 10 µM.
Take `CC[C@H]1OC(=O)[C@H](C)[C@@H](O[C@H]2C[C@@](C)(OC)[C@@H](O)[C@H](C)O2)[C@H](C)[C@@H](O[C@@H]2O[C@H](C)C[C@H](N(C)C)[C@H]2O)[C@](C)(O)C[C@@H](C)[C@@H]2N[C@@H](COCCOC)O[C@H]([C@H]2C)[C@]1(C)O`: the cytotoxicity call was “inactive”. To `C[C@@H]1CN([C@H](C)CO)C(=O)c2cccc(NC(=O)c3nc4ccccc4s3)c2O[C@@H]1CN(C)C(=O)Nc1cccc2ccccc12` belongs “inactive”; to `COc1ccc(C#Cc2ccc3c(c2)O[C@H](CN(C)C(=O)c2ccccn2)[C@@H](C)CN([C@@H](C)CO)S3(=O)=O)cc1`, “inactive”.

In the case of `C[C@@H]1CN([C@H](C)CO)C(=O)Cc2cc(NC(=O)Nc3cccc4ccccc34)ccc2O[C@H]1CN(C)Cc1ccc2c(c1)OCO2`, the cytotoxicity call was “inactive”.

In the case of `COc1ccc(S(=O)(=O)N(C)C[C@H]2OCCCC[C@H](C)Oc3ccc(NS(=O)(=O)c4ccc(Cl)cc4)cc3C(=O)N([C@H](C)CO)C[C@@H]2C)cc1`, the cytotoxicity call was “active”. To `C[C@@H]1CN([C@H](C)CO)C(=O)c2cccc(NS(=O)(=O)c3ccc(Cl)cc3)c2O[C@@H]1CN(C)Cc1ccc(C(=O)Nc2ccccc2N)cc1` belongs “inactive”; to `C[C@H](CO)N1C[C@H](C)[C@H](CN(C)S(=O)(=O)c2cn(C)cn2)Oc2ncc(C#Cc3ccccc3)cc2C1=O`, “inactive”; to `COc1ccc([Si](C)(C)[C@@H]2[C@@H](CC(=O)N(CCO)Cc3ccccc3)O[C@]3(C(=O)N(Cc4ccc(N5C(=O)c6cccc7cccc5c67)cc4)c4ccccc43)[C@H]2C)cc1`, “active”. To `S=C(NCCCc1cnc[nH]1)NCCCN(Cc1ccc(Cl)c(Cl)c1)c1ccc(Br)cn1` belongs “active”; to `C[C@@H]1CN([C@H](C)CO)C(=O)c2cc(NC(=O)C3CCCCC3)ccc2O[C@@H](C)CCCCO[C@@H]1CN(C)CC1CCCCC1`, “active”. Then `CCCN(C)C[C@H]1OCCCC[C@@H](C)Oc2ccc(NS(=O)(=O)c3cn(C)cn3)cc2C(=O)N([C@@H](C)CO)C[C@@H]1C`, with “inactive”; and `C[C@@H]1CN([C@@H](C)CO)C(=O)c2cc(C#Cc3cccnc3)cnc2O[C@@H]1CN(C)Cc1ccc(F)cc1`, with “inactive”; and `C[C@@H]1CCCCO[C@H](CN(C)C(=O)Nc2ccc(F)cc2)[C@H](C)CN([C@H](C)CO)C(=O)c2cc(NS(=O)(=O)c3cccs3)ccc2O1`, with “inactive”.

On to `CCCNC(=O)N1C[C@]2(CN(C2)S(=O)(=O)c2ccccc2)c2c(n(c3cc(ccc23)OC)C)[C@@H]1CO`, for which the cytotoxicity call was “inactive”. To `COc1cc(C=O)ccc1O` belongs “active”. Then `COc1cccc(NC(=O)N(C)C[C@H]2Oc3ncc(Br)cc3C(=O)N([C@H](C)CO)C[C@H]2C)c1`, with “inactive”; and `Cc1noc(C)c1S(=O)(=O)Nc1ccc2c(c1)CC(=O)N([C@@H](C)CO)C[C@@H](C)[C@@H](CN(C)Cc1ccc(Oc3ccccc3)cc1)O2`, with “active”. For the molecule `COc1ccccc1S(=O)(=O)N(C)C[C@@H]1Oc2cc(C#CCC(C)C)ccc2S(=O)(=O)N([C@H](C)CO)C[C@H]1C`, the cytotoxicity call is “inactive”. Then `NNC(=O)c1nnn(-c2nonc2N)c1CN1CCCCC1`, with “inactive”; and `COc1ccc(S(=O)(=O)Nc2ccc3c(c2)CC(=O)N([C@H](C)CO)C[C@H](C)[C@@H](CN(C)C)O3)cc1`, with “inactive”; and `C[C@H](CO)N1C[C@H](C)[C@H](CN(C)Cc2ccc3c(c2)OCO3)Oc2ccc(NC(=O)Nc3cccc4ccccc34)cc2CC1=O`, with “inactive”.

With `C[C@@H]1CN([C@H](C)CO)C(=O)Cc2cc(NC(=O)C3CCCCC3)ccc2O[C@H]1CN(C)Cc1ccc(C(F)(F)F)cc1`, the cytotoxicity call is “inactive”.

For `C[C@@H]1CCCCO[C@@H](CN(C)C(=O)Cc2ccccc2)[C@H](C)CN([C@@H](C)CO)C(=O)c2cc(NS(=O)(=O)c3cccs3)ccc2O1`, the cytotoxicity call was “inactive”. To `C[C@@H]1CCCCO[C@H](CN(C)S(=O)(=O)c2ccc(Cl)cc2)[C@H](C)CN([C@H](C)CO)C(=O)c2cc(NS(=O)(=O)c3cccs3)ccc2O1` belongs “inactive”; to `CC(C)NC(=O)Nc1ccc2c(c1)CC(=O)N([C@H](C)CO)C[C@@H](C)[C@@H](CN(C)S(=O)(=O)c1ccccc1)O2`, “inactive”; to `CCC(=O)N1CCC[C@H](C(=O)O)C1`, “inactive”. Turning to `CC(C)CN1C[C@@H]2CCNCC[C@H]2S1(=O)=O`, the cytotoxicity call was “inactive”.

In the case of `Cc1nc2c(=O)n(C)c(=O)n(C)c2nc1Cl`, the cytotoxicity call was “active”. Then `CN[C@@H]1[C@@H](O)[C@@H](O[C@@H]2[C@@H](O)[C@H](O[C@H]3O[C@H]([C@@H](C)NC)CC[C@H]3N)[C@@H](N)C[C@H]2N)OC[C@]1(C)O`, with “inactive”; and `C[C@H]1O[C@@H](O[C@H]2[C@@H](O)C[C@H](O[C@H]3[C@@H](O)C[C@H](O[C@H]4CC[C@@]5(C)[C@H](CC[C@@H]6[C@@H]5C[C@@H](O)[C@@]5(C)[C@@H](C7=CC(=O)OC7)CC[C@]65O)C4)O[C@@H]3C)O[C@@H]2C)C[C@H](O)[C@@H]1O`, with “active”; and `N[C@@H](C(=O)O)[C@@H](O)[C@H](O)[C@H](O)CO`, with “inactive”. With `C[C@@H]1CN([C@@H](C)CO)C(=O)Cc2cc(NS(=O)(=O)c3ccc(F)cc3)ccc2O[C@@H]1CN(C)Cc1ccc(Cl)c(Cl)c1`, the cytotoxicity call was “active”. To `C[C@H](CO)N1C[C@H](C)[C@@H](CN(C)Cc2ccc(-c3ccccc3)cc2)Oc2ccc(NC(=O)Nc3ccc(F)cc3)cc2C1=O` belongs “inactive”; to `COc1ccc(NC(=O)N(C)C[C@H]2Oc3ccc(NC(=O)CCN4CCOCC4)cc3C(=O)N([C@@H](C)CO)C[C@H]2C)cc1`, “inactive”; to `COc1ccc(S(=O)(=O)N(C)C[C@@H]2Oc3c(NS(=O)(=O)c4ccccc4)cccc3C(=O)N([C@H](C)CO)C[C@H]2C)cc1`, “inactive”.

Turning to `C[C@@H]1CCCCO[C@@H](CN(C)Cc2ccc3c(c2)OCO3)[C@H](C)CN([C@@H](C)CO)C(=O)c2cc(NC(=O)c3ccccc3)ccc2O1`, the cytotoxicity call is “active”. Then `O=C(/C=C/c1cccc(-c2cn(CC(=O)N3CCC4(CC3)C(=O)NCN4c3ccccc3)nn2)c1)NO`, with “inactive”; and `S=C1NCN(Cc2ccncc2)CN1`, with “inactive”; and `N=C(NO)NCC[C@H](N)C(=O)O`, with “inactive”. Then `COc1ccc(S(=O)(=O)N(C)C[C@H]2OCCCC[C@@H](C)Oc3ccc(NC(=O)NC4CCCCC4)cc3C(=O)N([C@@H](C)CO)C[C@H]2C)cc1`, with “active”; and `CCCN(C)C[C@@H]1OCCCC[C@H](C)Oc2ccc(NC(=O)Nc3ccc(C(F)(F)F)cc3)cc2C(=O)N([C@@H](C)CO)C[C@@H]1C`, with “inactive”.

As to `C[C@H]1CN([C@@H](C)CO)S(=O)(=O)c2ccc(C#Cc3ccc(F)cc3)cc2O[C@H]1CN(C)S(=O)(=O)c1cn(C)cn1`, the cytotoxicity call is “inactive”.
